Measured values taken from PubChem BioAssay (Tox21).
Inconclusive results are not listed. Calls of active or inactive are those of the source. Unless noted, calls come from the whole dose curve; as a rule, active = well fitted curve in the direction sought with a large enough effect in the repeat runs; inconclusive = weak or mixed curves; inactive = no such curve, though single readings can be large; an effect the other way counts as inactive or inconclusive.

Experiments:
[1] = biological target: Thyrotropin receptor (Homo sapiens) (UniProt P16473); experiment: qHTS assay to identify small molecule agonists of the thyroid stimulating hormone receptor (TSHR) signaling pathway (AID 1224843; calls by dose curve; note: nearly all actives have a fitted effect of over 45% in size)
Chain of Thyrotropin receptor (Homo sapiens) (P16473 whole entry, looked up): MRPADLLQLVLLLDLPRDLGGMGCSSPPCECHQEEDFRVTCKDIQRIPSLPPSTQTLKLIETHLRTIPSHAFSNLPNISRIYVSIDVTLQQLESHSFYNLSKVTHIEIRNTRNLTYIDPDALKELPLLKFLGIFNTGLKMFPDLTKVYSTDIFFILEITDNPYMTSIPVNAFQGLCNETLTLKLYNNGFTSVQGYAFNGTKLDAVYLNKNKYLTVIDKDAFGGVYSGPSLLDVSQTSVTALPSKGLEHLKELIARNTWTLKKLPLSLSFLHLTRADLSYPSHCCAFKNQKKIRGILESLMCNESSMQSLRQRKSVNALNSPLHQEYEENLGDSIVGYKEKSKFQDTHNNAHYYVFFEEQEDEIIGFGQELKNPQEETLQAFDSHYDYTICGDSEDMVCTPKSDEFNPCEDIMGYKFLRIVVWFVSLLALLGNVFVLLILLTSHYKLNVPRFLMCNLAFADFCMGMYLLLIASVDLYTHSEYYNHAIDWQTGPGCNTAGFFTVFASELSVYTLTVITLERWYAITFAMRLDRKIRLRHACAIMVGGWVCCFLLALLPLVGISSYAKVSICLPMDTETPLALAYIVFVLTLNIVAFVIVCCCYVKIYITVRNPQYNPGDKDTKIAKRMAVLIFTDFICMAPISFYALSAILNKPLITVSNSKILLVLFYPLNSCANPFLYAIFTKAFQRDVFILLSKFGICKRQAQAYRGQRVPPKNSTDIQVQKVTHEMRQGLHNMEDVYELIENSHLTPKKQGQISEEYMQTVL
Summary of the method: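 HEK293 cells stably bearing the thyrotropin receptor were plated at 800 cells/well and challenged with compound (30 min, RT). Accumulated cAMP was quantified via cAMP-d2 competing for cryptate-tagged antibody.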

[2] = qHTS assay to identify small molecule agonists of the hypoxia (HIF-1) signaling pathway - cell viability counter screen (AID 1224844; calls by dose curve; note: nearly all actives have a fitted effect of over 50% in size)
Summary of the method: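 HRE-bla ME-180 cells, 2,000/well in 0.5% dialyzed FBS medium, treated 17 h at 37C with compounds. Viability read in the same wells as the bla reporter, by CellTiter-Glo luminescence after 30 min at room temperature.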

[3] = qHTS assay to identify small molecule agonists of H2AX (AID 1224845; active = well fitted activation curve with a large enough effect in the signal ratio in the repeat runs, not every such curve was filed as active; the % refers to the signal ratio)
Summary of the method: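 Phospho-H2AX Ser139 measured by HTRF (ex 320 nm; em 665 and 620 nm) after 24 hr antibody incubation. Compounds, 15 concentrations, 0.76% DMSO, were applied to CHO-K1 cells for 3hr at 37C before lysis.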

[4] = qHTS assay to identify small molecule agonists of the hypoxia (HIF-1) signaling pathway (AID 1224846; active = well fitted activation curve with a large enough effect in the signal ratio in the repeat runs, not every such curve was filed as active; the % refers to the signal ratio)
Summary of the method: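 HRE-bla ME-180 beta-lactamase reporter cells in medium with 0.5% dialyzed FBS, pre-incubated 5 h then exposed to compounds 17 h at 37C, 5% CO2; reporter induction read with CCF4-AM FRET substrate.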

[5] = qHTS assay to identify small molecule agonists of H2AX - cell viability counter screen (AID 1224847; calls by dose curve; note: top concentration of the series differs between compounds; nearly all actives have a fitted effect of over 30% in size)
Summary of the method: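 Cytotoxicity counter screen in wild-type CHO-K1 cells: a 3 hr compound treatment at 37C across 15 concentrations, followed by CellTiter-Glo luminescence to gauge viable cells.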

[6] = qHTS RealTime-Glo MT Cell Viability Assay in HepG2 cells - 24 hour (AID 1224867); note: nearly all actives have a fitted effect of over 50% in size
Summary of the method: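 HepG2 cells were seeded at 600 cells/well together with NanoLuc luciferase and a cell-permeant prosubstrate, preincubated 5 h at 37 C/5% CO2, then pin-dosed with compounds in DMSO. Nonlytic luminescence from viable cells was read at each time point.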

[7] = qHTS RealTime-Glo MT Cell Viability Assay in HEK293 cells - 32 hour (AID 1224868); note: top concentration of the series differs between compounds; nearly all actives have a fitted effect of over 50% in size
Summary of the method: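 HEK293 cells were seeded at 600 cells/well together with NanoLuc luciferase and cell-permeant prosubstrate, preincubated 5 h at 37 C/5% CO2, then given compound in DMSO by pintool. Luminescence from viable-cell prosubstrate reduction was read repeatedly over 40 h.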

[8] = A CellTox Green Cytotoxicity Assay to monitor cytotoxicity in HEK293 cells - 0 hour (AID 1224869); note: nearly all actives have a fitted effect of over 50% in size
Summary of the method: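 HEK293 cells, 600/well, were preincubated 5 hours and then exposed to compounds at 37 C for up to 40 hours. A cell-impermeant cyanine dye staining dead-cell DNA was read by fluorescence at 0, 8, 16, 24, 32 and 40 h time points.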

[9] = qHTS assay to identify small molecule antagonists of the estrogen related receptor (ERR) signaling pathway from Tox21 library (AID 1224848); note: nearly all actives have a fitted effect of over 50% in size
Summary of the method: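 Reading was by luminescence 30 min after ONE-Glo addition. Before that, ERR cells at 2,000 per well had rested 6 h at 37 C/5% CO2 and then received pin-tooled compounds in DMSO for 18 h at 37 C.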

[10] = qHTS assay to identify small molecule agonists of the estrogen related receptor (ERR) signaling pathway from Tox21 library (AID 1224849; calls by dose curve; note: nearly all actives have a fitted effect of over 15% in size); conditions: ERR reporter cell line, ONE-Glo luciferase, 18 h; at 92.4 µM (top of the series) unless noted
Summary of the method: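 ERR reporter cells (NTP line) pre-incubated 6 hours at 37 C, then exposed to compounds for 18 hours at 37 C. ONE-Glo luciferase luminescence was read after 30 minutes at room temperature.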
% is set by controls: 0 for no effect and ±100 for the full control effect.

CCCc1ccc(N)cc1
inactive: outcome [1] | Potency [2] | outcome [3] | outcome [4] | Potency [5] | outcome [6] | Potency [7] | Potency [8]

COc1nc(C)nc(N)n1
inactive: outcome [1] | Potency [2] | outcome [3] | outcome [4] | Potency [5] | outcome [6] | Potency [7] | Potency [8]

C=C(C)C(=O)OCCC(C)OC(=O)C(=C)C (stereo unspecified)
inactive: outcome [1] | Potency [2] | outcome [3] | outcome [4] | Potency [9] | activity change, positive = activation [10] 3.72% | outcome [6] | Potency [7] | Potency [8]

O=Cc1ccccc1[N+](=O)[O-]
inactive: outcome [1] | Potency [2] | outcome [3] | outcome [4] | Potency [9] | activity change, positive = activation [10] 2.11% | outcome [6] | Potency [7] | Potency [8]

Cc1ccccc1C(=O)O
inactive: outcome [1] | Potency [2] | outcome [3] | outcome [4] | Potency [5] | outcome [6] | Potency [7] | Potency [8]

CC1=CC(C)C(C=O)C(C)C1 (stereo unspecified)
inactive: outcome [1] | Potency [2] | outcome [3] | outcome [4] | Potency [5] | outcome [6] | Potency [7] | Potency [8]

CC(C)[C@H](N)C(=O)OCCOCn1cnc2c(=O)[nH]c(N)nc21
inactive: outcome [1] | Potency [2] | outcome [3] | outcome [4] | Potency [5] | outcome [6] | Potency [7] | Potency [8]

CC(=O)NC(Cc1ccccc1)C(=O)O (stereo unspecified)
inactive: outcome [1] | Potency [2] | outcome [3] | outcome [4] | Potency [5] | outcome [6] | Potency [7] | Potency [8]

O=C1CC2(CCCC2)CC(=O)N1
inactive: outcome [1] | Potency [2] | outcome [3] | outcome [4] | Potency [5] | outcome [6] | Potency [7] | Potency [8]

CCCc1ccccc1O
inactive: outcome [1] | Potency [2] | outcome [3] | outcome [4] | Potency [5] | outcome [6] | Potency [7]

CC(C)CCCC(C)CCCC(C)CCCCC(C)CCCC(C)CCCC(C)C (stereo unspecified)
inactive: outcome [1] | Potency [2] | outcome [3] | outcome [4] | Potency [5] | outcome [6] | Potency [7] | Potency [8]

CC(C)c1cccc(O)c1
inactive: outcome [1] | Potency [2] | outcome [3] | outcome [4] | Potency [9] | activity change, positive = activation [10] 1.69% | outcome [6] | Potency [7] | Potency [8]

CC(C)=CC(=O)O
inactive: outcome [1] | Potency [2] | outcome [3] | outcome [4] | Potency [5] | outcome [6] | Potency [7] | Potency [8]

CCCCCCC(CCCCCCCCCCC(=O)OCC(COC(C)=O)OC(C)=O)OC(C)=O (stereo unspecified)
inactive: outcome [1] | Potency [2] | outcome [3] | outcome [4] | Potency [5] | outcome [6] | Potency [7] | Potency [8]

COc1ccc(NC(C)=O)cc1
inactive: outcome [1] | Potency [2] | outcome [3] | outcome [4] | Potency [5] | outcome [6] | Potency [7] | Potency [8]

CC(C)(C)CC(C)(C)N
inactive: outcome [1] | Potency [2] | outcome [3] | outcome [4] | Potency [5] | outcome [6] | Potency [7] | Potency [8]

NC(=O)c1ncn([C@@H]2O[C@H](CO)[C@@H](O)[C@H]2O)c1N
inactive: outcome [1] | Potency [2] | outcome [3] | outcome [4] | Potency [5] | outcome [6] | Potency [7] | Potency [8]

Nc1nc(F)nc2c1ncn2[C@@H]1O[C@H](CO)[C@@H](O)[C@@H]1O
inactive: outcome [1] | Potency [2] | outcome [3] | outcome [4] | Potency [5] | outcome [6] | Potency [7] | Potency [8]

CC(=O)CCc1ccc(O)cc1
inactive: outcome [1] | Potency [2] | outcome [3] | outcome [4] | Potency [5] | outcome [6] | Potency [7] | Potency [8]

CC(=O)c1ccc(C)cc1
inactive: outcome [1] | Potency [2] | outcome [3] | outcome [4] | Potency [5] | outcome [6] | Potency [7] | Potency [8]

C[N+](C)(C)CC[N+]1(C)Cc2c(Cl)c(Cl)c(Cl)c(Cl)c2C1
inactive: outcome [1] | Potency [2] | outcome [3] | outcome [4] | Potency [5] | Potency [7] | Potency [8]

CO[Si](CCCNCCC[Si](OC)(OC)OC)(OC)OC
inactive: outcome [1] | Potency [2] | outcome [3] | outcome [4] | Potency [5] | outcome [6] | Potency [7] | Potency [8]

C=CCOc1nc(OCC=C)nc(OCC=C)n1
inactive: outcome [1] | Potency [2] | outcome [3] | outcome [4] | Potency [5] | outcome [6] | Potency [7] | Potency [8]

CCCCCCCCCCC1CO1 (stereo unspecified)
inactive: outcome [1] | Potency [2] | outcome [3] | outcome [4] | Potency [5] | outcome [6] | Potency [7] | Potency [8]

Cc1cc(C)cc(OCC2CNC(=O)O2)c1 (stereo unspecified)
inactive: outcome [1] | Potency [2] | outcome [3] | outcome [4] | Potency [5] | outcome [6] | Potency [7] | Potency [8]
